From the supplement of paper PMC11732987, “Enantioselective OTUD7B fragment discovery through chemoproteomics screening and high-throughput optimisation” (Communications Chemistry, 2025)

Legend:
Test in all cases: log2 ratio of Biotin-Ahx-Ub-VS probe labelling (fragment/DMSO); higher = less target engagement (more negative = stronger competition), active = hit call of the paper (q ≤ 0.05, log2 ratio ≤ -1)
Details in all cases: compound concentration: 200 uM; treatment time: 3 h
USP34 = USP34 (UniProt Q70CQ2)
Sequence of USP34 (Q70CQ2 whole entry, the tested form may be a part): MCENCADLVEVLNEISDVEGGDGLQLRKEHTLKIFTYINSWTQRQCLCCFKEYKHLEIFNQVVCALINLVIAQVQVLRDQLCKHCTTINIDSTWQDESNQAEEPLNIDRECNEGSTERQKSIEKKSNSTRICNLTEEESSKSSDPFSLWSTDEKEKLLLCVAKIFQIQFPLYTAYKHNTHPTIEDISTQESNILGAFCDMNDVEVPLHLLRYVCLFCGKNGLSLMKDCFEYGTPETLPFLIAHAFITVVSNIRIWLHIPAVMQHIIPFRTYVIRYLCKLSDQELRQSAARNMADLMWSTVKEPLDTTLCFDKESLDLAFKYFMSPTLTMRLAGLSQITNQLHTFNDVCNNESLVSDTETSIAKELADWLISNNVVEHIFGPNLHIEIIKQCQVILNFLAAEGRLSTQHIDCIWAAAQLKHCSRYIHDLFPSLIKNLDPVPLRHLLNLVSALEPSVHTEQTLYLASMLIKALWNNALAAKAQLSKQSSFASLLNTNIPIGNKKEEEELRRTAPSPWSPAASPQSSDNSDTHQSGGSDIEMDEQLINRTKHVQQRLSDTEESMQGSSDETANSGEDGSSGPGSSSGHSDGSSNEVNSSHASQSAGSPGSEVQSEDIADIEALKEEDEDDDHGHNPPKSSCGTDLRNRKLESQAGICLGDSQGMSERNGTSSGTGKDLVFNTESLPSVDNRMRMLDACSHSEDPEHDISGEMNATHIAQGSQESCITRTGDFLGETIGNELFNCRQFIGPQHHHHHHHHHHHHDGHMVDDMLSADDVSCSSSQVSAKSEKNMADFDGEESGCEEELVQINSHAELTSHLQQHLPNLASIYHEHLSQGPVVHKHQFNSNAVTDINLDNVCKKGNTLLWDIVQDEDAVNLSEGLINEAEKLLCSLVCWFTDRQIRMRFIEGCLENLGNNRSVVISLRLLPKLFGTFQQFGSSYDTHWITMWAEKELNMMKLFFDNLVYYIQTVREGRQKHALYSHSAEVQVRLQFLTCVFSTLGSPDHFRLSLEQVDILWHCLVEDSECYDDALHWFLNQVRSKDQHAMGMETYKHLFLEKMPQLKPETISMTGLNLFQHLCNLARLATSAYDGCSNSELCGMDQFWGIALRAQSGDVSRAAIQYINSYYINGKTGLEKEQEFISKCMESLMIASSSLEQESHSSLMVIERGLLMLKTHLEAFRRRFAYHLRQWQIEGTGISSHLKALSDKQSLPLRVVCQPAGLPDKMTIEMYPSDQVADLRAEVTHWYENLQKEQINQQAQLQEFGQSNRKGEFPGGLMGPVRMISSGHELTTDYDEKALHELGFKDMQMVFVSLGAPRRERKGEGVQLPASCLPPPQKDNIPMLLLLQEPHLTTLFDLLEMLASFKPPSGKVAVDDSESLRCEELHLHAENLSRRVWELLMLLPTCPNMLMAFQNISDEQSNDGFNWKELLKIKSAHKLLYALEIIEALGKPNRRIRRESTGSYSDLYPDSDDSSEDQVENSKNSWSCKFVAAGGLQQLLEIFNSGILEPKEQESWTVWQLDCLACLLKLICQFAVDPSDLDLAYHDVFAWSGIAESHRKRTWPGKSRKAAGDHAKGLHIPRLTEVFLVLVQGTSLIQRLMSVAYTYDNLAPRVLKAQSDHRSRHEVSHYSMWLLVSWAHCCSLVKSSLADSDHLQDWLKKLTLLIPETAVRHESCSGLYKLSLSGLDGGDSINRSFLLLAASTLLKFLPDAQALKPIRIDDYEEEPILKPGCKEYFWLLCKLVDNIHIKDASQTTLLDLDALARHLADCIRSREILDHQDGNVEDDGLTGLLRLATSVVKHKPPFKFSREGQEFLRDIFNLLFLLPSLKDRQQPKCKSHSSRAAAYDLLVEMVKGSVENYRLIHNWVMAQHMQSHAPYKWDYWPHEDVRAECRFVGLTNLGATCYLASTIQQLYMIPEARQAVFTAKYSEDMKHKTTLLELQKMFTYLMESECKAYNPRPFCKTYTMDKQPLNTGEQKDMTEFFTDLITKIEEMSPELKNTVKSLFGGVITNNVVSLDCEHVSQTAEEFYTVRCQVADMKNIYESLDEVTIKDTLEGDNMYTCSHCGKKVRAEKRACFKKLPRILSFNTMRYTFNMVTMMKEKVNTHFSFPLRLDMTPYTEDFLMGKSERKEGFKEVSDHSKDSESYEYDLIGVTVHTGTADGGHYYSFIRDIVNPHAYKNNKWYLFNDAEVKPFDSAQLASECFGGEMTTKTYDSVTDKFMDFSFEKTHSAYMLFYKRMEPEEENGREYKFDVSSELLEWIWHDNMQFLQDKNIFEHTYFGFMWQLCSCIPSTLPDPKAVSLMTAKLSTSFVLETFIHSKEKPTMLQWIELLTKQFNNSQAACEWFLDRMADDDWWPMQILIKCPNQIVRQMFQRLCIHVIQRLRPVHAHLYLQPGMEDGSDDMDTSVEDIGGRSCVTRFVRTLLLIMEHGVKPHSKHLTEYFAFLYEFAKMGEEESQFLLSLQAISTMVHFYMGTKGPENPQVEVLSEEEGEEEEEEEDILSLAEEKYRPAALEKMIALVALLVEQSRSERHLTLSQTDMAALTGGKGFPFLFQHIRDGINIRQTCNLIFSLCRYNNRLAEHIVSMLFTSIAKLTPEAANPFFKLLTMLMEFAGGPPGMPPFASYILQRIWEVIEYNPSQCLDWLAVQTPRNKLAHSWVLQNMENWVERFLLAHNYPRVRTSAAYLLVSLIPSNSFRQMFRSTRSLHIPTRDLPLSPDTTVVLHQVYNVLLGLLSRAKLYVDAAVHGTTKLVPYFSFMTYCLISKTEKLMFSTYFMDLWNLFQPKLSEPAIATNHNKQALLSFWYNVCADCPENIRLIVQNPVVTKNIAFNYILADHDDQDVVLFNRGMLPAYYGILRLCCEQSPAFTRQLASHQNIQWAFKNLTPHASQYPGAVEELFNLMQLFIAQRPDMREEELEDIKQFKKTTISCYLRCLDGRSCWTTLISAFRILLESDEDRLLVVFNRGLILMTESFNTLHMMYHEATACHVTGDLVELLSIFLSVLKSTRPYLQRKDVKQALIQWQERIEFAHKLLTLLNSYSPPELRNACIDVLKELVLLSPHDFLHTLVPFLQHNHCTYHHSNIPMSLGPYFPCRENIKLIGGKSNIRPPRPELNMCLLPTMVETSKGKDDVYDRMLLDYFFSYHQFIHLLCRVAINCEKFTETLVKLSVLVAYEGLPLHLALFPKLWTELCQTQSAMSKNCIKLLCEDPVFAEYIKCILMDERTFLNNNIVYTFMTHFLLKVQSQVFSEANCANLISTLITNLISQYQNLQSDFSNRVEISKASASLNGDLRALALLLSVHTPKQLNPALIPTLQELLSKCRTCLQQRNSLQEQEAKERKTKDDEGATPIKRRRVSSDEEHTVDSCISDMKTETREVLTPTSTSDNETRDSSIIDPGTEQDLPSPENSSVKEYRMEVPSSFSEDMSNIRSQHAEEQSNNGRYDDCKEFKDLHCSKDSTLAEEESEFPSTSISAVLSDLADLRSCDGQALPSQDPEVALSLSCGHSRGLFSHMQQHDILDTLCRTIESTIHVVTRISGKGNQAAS
Summary of the method: (§1)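 Labelled DUBs were enriched with NeutrAvidin, digested with LysC and trypsin, and run by diaPASEF LC-MS/MS. The labelling used Biotin-Ahx-Ub-VS at 0.5 µM final for 1 h on HEK293T lysate (495 µg per sample) previously treated in triplicate with fragment at 200 µM or vehicle for 3 h. Values are average log2 fragment/vehicle ratios by unpaired t-test on global-median-normalised Spectronaut quantities of proteins with ≥2 unique peptides.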

USP36 = target: T1, USP36 (UniProt Q9P275)
T1 sequence (whole entry): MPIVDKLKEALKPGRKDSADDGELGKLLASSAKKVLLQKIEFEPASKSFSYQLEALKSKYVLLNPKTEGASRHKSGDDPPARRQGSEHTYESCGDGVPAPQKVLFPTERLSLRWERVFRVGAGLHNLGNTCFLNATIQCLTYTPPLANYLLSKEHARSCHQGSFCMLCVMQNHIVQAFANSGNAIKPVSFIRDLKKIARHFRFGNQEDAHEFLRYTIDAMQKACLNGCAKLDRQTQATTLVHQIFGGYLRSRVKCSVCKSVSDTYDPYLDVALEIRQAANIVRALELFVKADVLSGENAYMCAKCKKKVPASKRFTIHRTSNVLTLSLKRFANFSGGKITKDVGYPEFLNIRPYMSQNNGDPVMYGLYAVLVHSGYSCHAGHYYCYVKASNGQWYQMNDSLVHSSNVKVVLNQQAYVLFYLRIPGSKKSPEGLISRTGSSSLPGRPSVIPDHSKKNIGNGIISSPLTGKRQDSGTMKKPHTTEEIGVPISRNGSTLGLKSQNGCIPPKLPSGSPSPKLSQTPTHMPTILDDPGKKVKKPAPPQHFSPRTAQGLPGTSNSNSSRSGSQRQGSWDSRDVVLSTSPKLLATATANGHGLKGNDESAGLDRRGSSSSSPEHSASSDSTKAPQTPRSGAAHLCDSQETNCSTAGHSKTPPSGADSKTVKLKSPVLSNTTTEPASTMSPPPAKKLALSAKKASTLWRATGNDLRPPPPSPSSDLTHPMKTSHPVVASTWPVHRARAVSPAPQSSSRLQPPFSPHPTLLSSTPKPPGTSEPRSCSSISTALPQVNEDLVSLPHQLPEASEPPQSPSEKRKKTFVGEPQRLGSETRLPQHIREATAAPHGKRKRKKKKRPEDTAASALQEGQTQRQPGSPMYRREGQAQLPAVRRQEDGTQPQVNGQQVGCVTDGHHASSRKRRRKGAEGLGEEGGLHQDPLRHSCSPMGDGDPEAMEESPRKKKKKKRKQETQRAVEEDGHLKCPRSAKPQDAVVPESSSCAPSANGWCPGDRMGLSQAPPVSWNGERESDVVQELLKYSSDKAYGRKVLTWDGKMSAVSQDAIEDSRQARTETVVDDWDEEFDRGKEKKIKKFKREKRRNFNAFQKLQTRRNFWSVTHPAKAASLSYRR
Summary of the method: as §1

USP38 = target: T2, USP38 (UniProt Q8NB14)
T2 sequence (whole entry): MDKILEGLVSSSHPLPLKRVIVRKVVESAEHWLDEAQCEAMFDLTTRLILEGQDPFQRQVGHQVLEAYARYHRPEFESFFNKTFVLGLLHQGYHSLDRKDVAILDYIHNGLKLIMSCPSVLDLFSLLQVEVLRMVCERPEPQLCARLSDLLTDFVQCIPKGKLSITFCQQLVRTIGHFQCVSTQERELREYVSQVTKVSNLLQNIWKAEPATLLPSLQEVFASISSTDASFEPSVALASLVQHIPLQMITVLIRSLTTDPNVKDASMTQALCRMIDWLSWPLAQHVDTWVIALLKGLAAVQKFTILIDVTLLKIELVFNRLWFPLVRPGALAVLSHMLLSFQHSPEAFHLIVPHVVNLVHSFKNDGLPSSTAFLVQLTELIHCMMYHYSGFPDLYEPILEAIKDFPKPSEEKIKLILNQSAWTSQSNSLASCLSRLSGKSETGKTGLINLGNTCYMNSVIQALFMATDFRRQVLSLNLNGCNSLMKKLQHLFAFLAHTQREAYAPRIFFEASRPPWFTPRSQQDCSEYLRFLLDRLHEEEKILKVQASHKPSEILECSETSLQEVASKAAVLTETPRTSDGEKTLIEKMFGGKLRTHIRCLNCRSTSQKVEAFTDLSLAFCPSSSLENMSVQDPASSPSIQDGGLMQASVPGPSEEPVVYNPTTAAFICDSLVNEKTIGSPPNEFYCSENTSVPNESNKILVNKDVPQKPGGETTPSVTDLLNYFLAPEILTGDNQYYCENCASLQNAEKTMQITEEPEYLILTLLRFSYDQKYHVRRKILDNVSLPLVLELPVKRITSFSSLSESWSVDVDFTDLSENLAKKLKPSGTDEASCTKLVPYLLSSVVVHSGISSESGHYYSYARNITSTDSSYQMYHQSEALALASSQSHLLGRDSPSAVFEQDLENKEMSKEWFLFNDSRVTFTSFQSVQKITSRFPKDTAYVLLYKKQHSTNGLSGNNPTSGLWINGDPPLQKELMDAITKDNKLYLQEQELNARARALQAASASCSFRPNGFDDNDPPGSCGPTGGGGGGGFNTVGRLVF
Summary of the method: as §1

USP39 = target: T3, USP39 (UniProt Q53GS9)
T3 sequence (whole entry): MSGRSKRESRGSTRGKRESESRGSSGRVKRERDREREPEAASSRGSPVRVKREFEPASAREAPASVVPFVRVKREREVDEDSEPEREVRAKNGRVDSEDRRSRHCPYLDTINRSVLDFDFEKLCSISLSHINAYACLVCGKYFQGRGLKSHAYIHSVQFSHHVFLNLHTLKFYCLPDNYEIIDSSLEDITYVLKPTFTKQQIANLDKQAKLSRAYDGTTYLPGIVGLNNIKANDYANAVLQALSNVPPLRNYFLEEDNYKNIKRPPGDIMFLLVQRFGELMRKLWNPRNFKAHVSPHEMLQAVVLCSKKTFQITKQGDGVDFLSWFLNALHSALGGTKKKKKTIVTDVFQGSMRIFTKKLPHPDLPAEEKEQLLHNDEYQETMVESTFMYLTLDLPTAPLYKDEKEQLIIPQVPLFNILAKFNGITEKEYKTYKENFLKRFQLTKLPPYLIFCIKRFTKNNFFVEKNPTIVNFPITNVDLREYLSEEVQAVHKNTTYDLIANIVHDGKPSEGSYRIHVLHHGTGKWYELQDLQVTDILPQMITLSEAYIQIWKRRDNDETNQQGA
Summary of the method: as §1

USP4 = target: T4, USP4 (UniProt Q13107)
T4 sequence (whole entry): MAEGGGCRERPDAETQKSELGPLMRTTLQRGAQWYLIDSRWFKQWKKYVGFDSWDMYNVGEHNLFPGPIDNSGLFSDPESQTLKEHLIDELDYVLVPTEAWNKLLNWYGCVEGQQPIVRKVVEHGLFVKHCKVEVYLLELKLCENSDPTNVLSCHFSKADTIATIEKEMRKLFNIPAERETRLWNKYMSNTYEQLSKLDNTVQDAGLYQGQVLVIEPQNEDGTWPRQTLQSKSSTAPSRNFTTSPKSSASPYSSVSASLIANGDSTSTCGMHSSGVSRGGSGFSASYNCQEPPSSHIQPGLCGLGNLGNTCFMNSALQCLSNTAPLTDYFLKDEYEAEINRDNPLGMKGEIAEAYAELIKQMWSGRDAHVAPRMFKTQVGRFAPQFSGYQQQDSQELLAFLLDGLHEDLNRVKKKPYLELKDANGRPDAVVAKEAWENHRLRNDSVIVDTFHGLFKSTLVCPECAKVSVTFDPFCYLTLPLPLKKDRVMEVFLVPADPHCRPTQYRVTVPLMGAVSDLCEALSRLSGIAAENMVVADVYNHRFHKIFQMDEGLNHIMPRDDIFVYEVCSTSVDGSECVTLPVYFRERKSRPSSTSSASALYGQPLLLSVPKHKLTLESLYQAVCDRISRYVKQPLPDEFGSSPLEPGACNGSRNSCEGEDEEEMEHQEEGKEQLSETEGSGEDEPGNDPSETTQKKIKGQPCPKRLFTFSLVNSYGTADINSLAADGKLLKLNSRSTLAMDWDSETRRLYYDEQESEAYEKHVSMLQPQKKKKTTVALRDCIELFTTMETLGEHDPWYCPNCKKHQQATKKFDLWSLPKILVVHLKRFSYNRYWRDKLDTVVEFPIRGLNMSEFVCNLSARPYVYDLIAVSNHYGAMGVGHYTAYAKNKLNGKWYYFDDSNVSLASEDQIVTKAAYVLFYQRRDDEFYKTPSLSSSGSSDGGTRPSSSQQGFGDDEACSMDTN
Summary of the method: as §1

Measured: log2 ratio of Biotin-Ahx-Ub-VS probe labelling

O=C(CCl)Nc1nc(-c2cccs2)cs1
inactive: USP34 -0.754 | USP36 -0.271 | USP38 -0.092 | USP39 0.197 | USP4 -0.0279
